# Measurements: the supplement of paper PMC8728848
# Many of the other results were omitted from the sample, so the strongest signals are more common in it than they were.
# Experiments:
# Test in all cases: glycan array binding signal (z-score within array); higher = stronger binding
# Conditions in all cases: glycan notation: IUPAC condensed, linker removed
# [1] = biological target: Fuc(a1-2)Gal(b1-4)[Fuc(a1-3)]GlcNAc(b1-2)[Fuc(a1-2)Gal(b1-4)[Fuc(a1-3)]GlcNAc(b1-4)]Man(a1-3)[Fuc(a1-2)Gal(b1-4)[Fuc(a1-3)]GlcNAc(b1-2)Man(a1-6)]Man(b1-4)GlcNAc(b1-4)GlcNAc
# Procedure, shortened: (§1)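 The binding signal is a Z-score computed within each array and averaged over linkers. Arrays of the same protein sequence at different concentrations or buffers were also averaged together. Data originate from 3228 arrays in the Consortium for Functional Glycomics database, kept only where the protein sequence was available.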
# [2] = biological target: Fuc(a1-2)[Gal(a1-3)]Gal(b1-3)GalNAc(b1-3)Gal(a1-4)Gal(b1-4)Glc
# Procedure, shortened: as §1
# [3] = biological target: Fuc(a1-2)[Gal(a1-3)]Gal(b1-3)GlcNAc(b1-2)Man(a1-3)[Fuc(a1-2)[Gal(a1-3)]Gal(b1-3)GlcNAc(b1-2)Man(a1-6)]Man(b1-4)GlcNAc(b1-4)GlcNAc
# Procedure, shortened: as §1
# [4] = biological target: Fuc(a1-2)[Gal(a1-3)]Gal(b1-4)[Fuc(a1-3)]Glc
# Procedure, shortened: as §1
# [5] = biological target: Fuc(a1-2)[GalNAc(a1-3)]Gal(b1-3)GlcNAc(b1-3)GalNAc
# Procedure, shortened: as §1
# [6] = biological target: Fuc(a1-2)[GalNAc(a1-3)]Gal(b1-4)GlcNAc(b1-2)Man(a1-3)[Fuc(a1-2)[GalNAc(a1-3)]Gal(b1-4)GlcNAc(b1-2)Man(a1-6)]Man(b1-4)GlcNAc(b1-4)GlcNAc
# Procedure, shortened: as §1
# [7] = biological target: Fuc(a1-3)GlcNAc
# Procedure, shortened: as §1
# [8] = biological target: Fuc(a1-3)[Gal(b1-4)]GlcNAc(b1-3)Gal(b1-4)[Fuc(a1-3)]GlcNAc
# Procedure, shortened: as §1
# [9] = biological target: Fuc(a1-3)[Gal(b1-4)]GlcNAc6S
# Procedure, shortened: as §1
# [10] = biological target: Gal(a1-3)Gal(b1-4)GlcNAc(b1-2)Man(a1-3)[Gal(a1-3)Gal(b1-4)GlcNAc(b1-2)Man(a1-6)]Man(b1-4)GlcNAc(b1-4)GlcNAc
# Procedure, shortened: as §1
# [11] = biological target: Gal(a1-3)Gal(b1-4)[Fuc(a1-3)]GlcNAc
# Procedure, shortened: as §1
# [12] = biological target: Gal(a1-3)Gal(b1-4)[Fuc(a1-3)]GlcNAc(b1-2)Man(a1-3)[Gal(a1-3)Gal(b1-4)[Fuc(a1-3)]GlcNAc(b1-2)Man(a1-6)]Man(b1-4)GlcNAc(b1-4)GlcNAc
# Procedure, shortened: as §1
# [13] = biological target: Gal(a1-4)Gal(b1-4)Glc
# Procedure, shortened: as §1
# [14] = biological target: Gal(b1-3)GlcNAc
# Procedure, shortened: as §1
# [15] = biological target: Gal(b1-3)GlcNAc(b1-2)Man(a1-3)[GlcNAc(b1-4)][Gal(b1-3)GlcNAc(b1-2)Man(a1-6)]Man(b1-4)GlcNAc(b1-4)GlcNAc
# Procedure, shortened: as §1
# [16] = biological target: Gal(b1-4)GlcNAc(b1-3)Gal(b1-4)GlcNAc(b1-2)Man(a1-3)[Gal(b1-4)GlcNAc(b1-3)Gal(b1-4)GlcNAc(b1-2)Man(a1-6)]Man(b1-4)GlcNAc(b1-4)GlcNAc
# Procedure, shortened: as §1
# [17] = biological target: Gal(b1-4)GlcNAc(b1-3)Gal(b1-4)GlcNAc(b1-3)Gal(b1-4)GlcNAc(b1-2)Man(a1-3)[Gal(b1-4)GlcNAc(b1-3)Gal(b1-4)GlcNAc(b1-3)Gal(b1-4)GlcNAc(b1-2)Man(a1-6)]Man(b1-4)GlcNAc(b1-4)GlcNAc
# Procedure, shortened: as §1
# [18] = biological target: Gal(b1-4)GlcNAc(b1-3)Gal(b1-4)GlcNAc(b1-3)Gal(b1-4)GlcNAc(b1-3)Gal(b1-4)GlcNAc(b1-3)Gal(b1-4)GlcNAc(b1-2)Man(a1-3)[Gal(b1-4)GlcNAc(b1-3)Gal(b1-4)GlcNAc(b1-3)Gal(b1-4)GlcNAc(b1-3)Gal(b1-4)GlcNAc(b1-3)Gal(b1-4)GlcNAc(b1-2)Man(a1-6)]Man(b1-4)GlcNAc(b1-4)GlcNAc
# Procedure, shortened: as §1
# [19] = biological target: Gal3S(b1-4)[Fuc(a1-3)]Glc6S
# Procedure, shortened: as §1
# [20] = biological target: Gal3S(b1-4)[Fuc(a1-3)]GlcNAc
# Procedure, shortened: as §1
# [21] = biological target: Gal3S6S(b1-4)GlcNAc
# Procedure, shortened: as §1
# [22] = biological target: Gal6S(b1-4)GlcNAc6S
# Procedure, shortened: as §1
# [23] = biological target: GalNAc(b1-6)GalNAc
# Procedure, shortened: as §1
# [24] = biological target: GlcNAc(a1-4)Gal(b1-4)GalNAc
# Procedure, shortened: as §1
# [25] = biological target: GlcNAc(a1-4)Gal(b1-4)GlcNAc
# Procedure, shortened: as §1
# [26] = biological target: GlcNAc(b1-2)Man(a1-3)[GlcNAc(b1-4)][GlcNAc(b1-2)Man(a1-6)]Man(b1-4)GlcNAc(b1-4)[Fuc(a1-6)]GlcNAc
# Procedure, shortened: as §1
# [27] = biological target: GlcNAc(b1-3)Gal(b1-4)GlcNAc(b1-2)Man(a1-3)[GlcNAc(b1-3)Gal(b1-4)GlcNAc(b1-2)Man(a1-6)]Man(b1-4)GlcNAc(b1-4)[Fuc(a1-6)]GlcNAc
# Procedure, shortened: as §1
# [28] = biological target: GlcNAc(b1-3)Gal(b1-4)GlcNAc(b1-3)Gal(b1-4)GlcNAc(b1-3)Gal(b1-4)GlcNAc(b1-2)Man(a1-3)[GlcNAc(b1-3)Gal(b1-4)GlcNAc(b1-3)Gal(b1-4)GlcNAc(b1-3)Gal(b1-4)GlcNAc(b1-2)Man(a1-6)]Man(b1-4)GlcNAc(b1-4)[Fuc(a1-6)]GlcNAc
# Procedure, shortened: as §1
# [29] = biological target: GlcNAc(b1-3)Gal(b1-4)GlcNAc(b1-3)Gal(b1-4)GlcNAc(b1-3)Gal(b1-4)GlcNAc(b1-2)[GlcNAc(b1-3)Gal(b1-4)GlcNAc(b1-3)Gal(b1-4)GlcNAc(b1-3)Gal(b1-4)GlcNAc(b1-6)]Man(a1-6)[GlcNAc(b1-3)Gal(b1-4)GlcNAc(b1-3)Gal(b1-4)GlcNAc(b1-3)Gal(b1-4)GlcNAc(b1-2)Man(a1-3)]Man(b1-4)GlcNAc(b1-4)[Fuc(a1-6)]GlcNAc
# Procedure, shortened: as §1
# [30] = biological target: Neu5Ac(a2-3)Gal(b1-3)GalNAc(b1-4)[Neu5Ac(a2-3)]Gal(b1-4)Glc
# Procedure, shortened: as §1
# [31] = biological target: Neu5Ac(a2-3)Gal(b1-3)GalNAc(b1-4)[Neu5Ac(a2-8)Neu5Ac(a2-3)]Gal(b1-4)Glc
# Procedure, shortened: as §1
# [32] = biological target: Neu5Ac(a2-3)Gal(b1-3)GlcNAc(b1-2)[Neu5Ac(a2-3)Gal(b1-3)GlcNAc(b1-4)]Man(a1-6)[Neu5Ac(a2-3)Gal(b1-3)GlcNAc(b1-2)Man(a1-3)]Man(b1-4)GlcNAc(b1-4)GlcNAc
# Procedure, shortened: as §1
# [33] = biological target: Neu5Ac(a2-3)Gal(b1-4)GlcNAc(b1-3)Gal(b1-4)GlcNAc(b1-2)Man(a1-3)[Neu5Ac(a2-3)Gal(b1-4)GlcNAc(b1-3)Gal(b1-4)GlcNAc(b1-2)Man(a1-6)]Man(b1-4)GlcNAc(b1-4)GlcNAc
# Procedure, shortened: as §1
# [34] = biological target: Neu5Ac(a2-3)Gal(b1-4)GlcNAc(b1-3)Gal(b1-4)GlcNAc(b1-3)Gal(b1-4)GlcNAc(b1-2)Man(a1-3)[Neu5Ac(a2-3)Gal(b1-4)GlcNAc(b1-3)Gal(b1-4)GlcNAc(b1-3)Gal(b1-4)GlcNAc(b1-2)Man(a1-6)]GalNAc
# Procedure, shortened: as §1
# [35] = biological target: Neu5Ac(a2-3)Gal(b1-4)[Fuc(a1-3)]GlcNAc(b1-3)GalNAc
# Procedure, shortened: as §1
# [36] = biological target: Neu5Ac(a2-3)[GalNAc(b1-4)]Gal(b1-4)Glc
# Procedure, shortened: as §1
# [37] = biological target: Neu5Ac(a2-6)Gal(b1-4)GlcNAc(b1-2)[Neu5Ac(a2-6)Gal(b1-4)GlcNAc(b1-6)]Man(a1-6)[Neu5Ac(a2-6)Gal(b1-4)GlcNAc(b1-2)Man(a1-3)][GlcNAc(b1-4)]Man(b1-4)GlcNAc(b1-4)GlcNAc
# Procedure, shortened: as §1
# [38] = biological target: Neu5Ac(a2-6)Gal(b1-4)GlcNAc(b1-3)Gal(b1-4)GlcNAc
# Procedure, shortened: as §1
# [39] = biological target: Neu5Ac(a2-6)Gal(b1-4)GlcNAc(b1-3)Gal(b1-4)GlcNAc(b1-3)Gal(b1-4)GlcNAc(b1-2)Man(a1-3)[Neu5Ac(a2-6)Gal(b1-4)GlcNAc(b1-3)Gal(b1-4)GlcNAc(b1-3)Gal(b1-4)GlcNAc(b1-2)Man(a1-6)]GalNAc
# Procedure, shortened: as §1
# [40] = biological target: Neu5Ac(a2-6)Gal(b1-4)GlcNAc(b1-3)Gal(b1-4)GlcNAc(b1-3)[Neu5Ac(a2-6)Gal(b1-4)GlcNAc(b1-3)Gal(b1-4)GlcNAc(b1-6)]GalNAc
# Procedure, shortened: as §1
# [41] = biological target: Neu5Ac(a2-6)Gal(b1-4)GlcNAc(b1-3)Gal(b1-4)[Fuc(a1-3)]GlcNAc(b1-3)Gal(b1-4)[Fuc(a1-3)]GlcNAc
# Procedure, shortened: as §1
# [42] = biological target: Neu5Ac(a2-8)Neu5Ac(a2-3)Gal(b1-4)Glc
# Procedure, shortened: as §1
# [43] = biological target: Neu5Ac(a2-8)Neu5Ac(a2-3)[GalNAc(b1-4)]Gal(b1-4)Glc
# Procedure, shortened: as §1
binder,measurement,setting,value
Clec49 (Caenorhabditis elegans) (protein) MTRLTLLLFGLLGAATAQTCNTGGIYNEQFNRCYQYFTAPAQFSFAEQQCNLLGGHLASVQNGQENALLQSNAANSFKRSNYSDYWIGATDLETSGTWKWTDPSVTFDYSNWQLGEPQSGSDCAIQDKGDGTWSAIGCTSYRPYVCVTPVIMTATCPPITTPIPTTCPTPAPCPIKQCVPSCDQGWTYFSPTDFCYRVYHGEKFNDAEASCVLLGGHLASIHSLTENTFVNNIASCGIKEGKYEHLAWIGMRKVGQDWVWTDGTPSDYFNWAPKQPDNPKKELCVQTAPDLSHDKWYENWNNLECNEVMRAYICKKASIHN,glycan array binding signal (z-score),[1],6.67
same,glycan array binding signal (z-score),[2],0.061
same,glycan array binding signal (z-score),[3],2.31
same,glycan array binding signal (z-score),[4],-0.454
same,glycan array binding signal (z-score),[5],4.18
same,glycan array binding signal (z-score),[6],0.062
same,glycan array binding signal (z-score),[7],-0.399
same,glycan array binding signal (z-score),[8],0.226
same,glycan array binding signal (z-score),[9],-0.462
same,glycan array binding signal (z-score),[10],0.541
same,glycan array binding signal (z-score),[11],0.246
same,glycan array binding signal (z-score),[12],2.45
same,glycan array binding signal (z-score),[13],-0.394
same,glycan array binding signal (z-score),[14],-0.244
same,glycan array binding signal (z-score),[15],3.15
same,glycan array binding signal (z-score),[16],2.54
same,glycan array binding signal (z-score),[17],2.57
same,glycan array binding signal (z-score),[18],0.133
same,glycan array binding signal (z-score),[19],-0.488
same,glycan array binding signal (z-score),[20],-0.647
same,glycan array binding signal (z-score),[21],-0.612
same,glycan array binding signal (z-score),[22],0.322
same,glycan array binding signal (z-score),[23],-0.155
same,glycan array binding signal (z-score),[24],-0.484
same,glycan array binding signal (z-score),[25],-0.068
same,glycan array binding signal (z-score),[26],0.223
same,glycan array binding signal (z-score),[27],0.489
same,glycan array binding signal (z-score),[28],-0.119
same,glycan array binding signal (z-score),[29],0.571
same,glycan array binding signal (z-score),[30],1.48
same,glycan array binding signal (z-score),[31],-0.511
same,glycan array binding signal (z-score),[32],3.69
same,glycan array binding signal (z-score),[33],2.19
same,glycan array binding signal (z-score),[34],5.23
same,glycan array binding signal (z-score),[35],14.5
same,glycan array binding signal (z-score),[36],-0.075
same,glycan array binding signal (z-score),[37],0.372
same,glycan array binding signal (z-score),[38],-0.634
same,glycan array binding signal (z-score),[39],0.32
same,glycan array binding signal (z-score),[40],2.58
same,glycan array binding signal (z-score),[41],0.181
same,glycan array binding signal (z-score),[42],-0.326
same,glycan array binding signal (z-score),[43],-0.424
